# This is a sample that favours compounds with a hit; in the whole collection about 19% have one here.
# HepG2 tox: kills HepG2 cells in TGF-b inhibitor counter-screen | Potency, µM (highest dose often 46.1 µM), for inactives: top-dose activity change, negative = cytotoxicity, usual class: cytotoxic | AID 588856 | 410,000 tested, 0.76% active | HepG2 CAGA-GFP viability, ATP luminescence, 18 h; note: potency is the fitted concentration of half-maximal effect
#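 HepG2 CAGA-GFP cells (1000/well, DMEM with 1% FBS) received compound, then TGF-beta at 500 pg/mL final, and were incubated 18 hours at 37 degrees C. Viability was read by CellTiter-Glo luminescence. Media-only wells were set as complete cell-killing and DMSO as no toxicity.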
# TDP1 cell CPT: growth inhibition of DT40 Tdp1-/-;hTDP1 cells with camptothecin (screen for TDP1 inhibitors); chicken DT40 Tdp1-/-;hTDP1 cells + 20 nM CPT, ATP luminescence, 48 h; Potency, µM (highest dose often 46.2 µM), without a hit: top-dose activity change, negative = growth inhibition, actives largely listed as inhibitors; 420,000 tested, 12% active; AID 686979; note: potency is the fitted concentration of half-maximal effect; % is set by controls: 0 for no effect and ±100 for the full control effect; nearly all actives have a fitted effect of over 55% in size
#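 Chicken DT40 Tdp1-/- cells stably complemented with human TDP1 were seeded at 400 cells/well in medium containing 20 nM camptothecin, exposed to pin-transferred compounds, and grown at 37 °C for at least 48 hr. Viability was read as ATP luminescence.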
# DT40 TDP1 no CPT: qHTS for Inhibitors of human tyrosyl-DNA phosphodiesterase 1 (TDP1): qHTS in cells in absence of CPT | 420,000 tested, 15% active | AID 686978, 2013 | Potency, µM (series often up to 46.2 µM), inactives show at the top dose activity change, negative = growth inhibition, hits mostly inhibitors | DT40 Tdp1-/- hTDP1 cells, no CPT, ATP luminescence, 48 h; note: potency is the fitted concentration of half-maximal effect; % is set by controls: 0 for no effect and ±100 for the full control effect; nearly all actives have a fitted effect of over 55% in size
#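 Readout: luminescence from CellTiter-Glo after 30 min in the dark at RT. Cells: DT40 Tdp1-/- with stable hTDP1, 400/well. Exposure: compounds alone, ≥48 hr, 37 °C.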
# TGFb inhibitor: TGF-b pathway inhibition; HepG2 CAGA-GFP TGF-b/SMAD3 reporter, GFP fluorescence, 18 h; TGF-beta stimulated, 500 pg/mL final; Potency, µM (doses to about 46.1 µM), without a hit: at the top dose activity, negative = inhibition, actives largely listed as inhibitors; 410,000 tested, 1.2% active; AID 588855; note: potency is the fitted concentration of half-maximal effect; % is set by controls: 0 for no effect and ±100 for the full control effect; nearly all actives have a fitted effect of over 65% in size
#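 Inhibition was scored as loss of TGF-beta-induced (500 pg/mL final, 18 hours, 37 degrees C) GFP in HEPG2 cells carrying a CAGA-GFP reporter, in DMEM with 1% FBS. Well GFP was summed per cell; Activity was normalised to unstimulated and stimulated DMSO wells, then concentration-response fitting.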
# S-ASM inh: human S-ASM enzyme inhibition | P17405 | placental ASM, HMU-PC fluorogenic substrate, 60 min | Potency, µM (highest dose often 57.5 µM), for the others: at the top dose activity change, negative = inhibition, most hits filed as inhibitors | 340,000 tested, 0.006% active | AID 504937; note: potency is the fitted concentration of half-maximal effect
# Target sequence (P17405 47-631 limits assumed): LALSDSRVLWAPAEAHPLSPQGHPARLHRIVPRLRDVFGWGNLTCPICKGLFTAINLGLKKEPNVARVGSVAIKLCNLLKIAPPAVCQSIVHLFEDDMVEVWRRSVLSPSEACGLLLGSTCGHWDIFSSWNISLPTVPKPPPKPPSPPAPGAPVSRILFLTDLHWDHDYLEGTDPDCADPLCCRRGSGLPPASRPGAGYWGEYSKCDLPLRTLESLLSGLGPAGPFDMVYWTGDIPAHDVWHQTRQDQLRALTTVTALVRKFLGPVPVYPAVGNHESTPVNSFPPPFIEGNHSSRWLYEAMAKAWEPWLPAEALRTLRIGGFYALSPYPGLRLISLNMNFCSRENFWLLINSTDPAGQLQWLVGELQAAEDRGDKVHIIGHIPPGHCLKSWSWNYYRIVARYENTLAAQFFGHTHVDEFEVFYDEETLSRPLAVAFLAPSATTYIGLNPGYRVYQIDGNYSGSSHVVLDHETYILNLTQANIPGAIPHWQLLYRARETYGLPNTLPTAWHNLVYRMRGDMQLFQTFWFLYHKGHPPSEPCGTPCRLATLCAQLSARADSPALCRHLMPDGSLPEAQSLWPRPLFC
#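 HMU-PC0 cleavage (9 uM final) by human placental ASM, 60 min at 37 °C following 10 min compound exposure at RT; stopped at pH 10, fluorescence Ex 386/Em 447 nm.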
# IL1B secr inh: inflammasome signaling inhibition, IL-1 beta readout; 360,000 tested, 4.7% active; THP-1 LPS/ATP IL-1B secretion, AlphaLISA, 16 h; stronger effect = lower value; AID 743279; activity change, % at 57.5 µM; in the data active = activity change below about -50%; inconclusive = mostly about -30% to -49%; note: % is set by controls: 0 for no effect and ±100 for the full control effect
#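 Secreted IL-1B measured by AlphaLISA bead assay after 16 h compound exposure of THP-1 cells; compounds (final up to 57.5 uM) added 1 h before LPS (250 ng/mL) and ATP (1.25 mM) stimulation; lower signal means less secretion.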
# Numbers without * were called inactive; u = inconclusive; x = no result shown; [ ] = remark or other dose. Unless noted, calls come from the whole dose curve; as a rule, active = well fitted curve in the direction sought with a large enough effect; inconclusive = small, poorly fitted or top-dose-only effect, or another doubt; inactive = no such curve, though single readings can be large; an effect the other way counts as inactive or inconclusive.
SMILES,HepG2 tox,TDP1 cell CPT,DT40 TDP1 no CPT,TGFb inhibitor,S-ASM inh,IL1B secr inh
C=CCOc1c(OC)cc(/C=N/Nc2cccc(C(=O)O)c2)c(Br)c1Br,-32.5%,16.4µM*,16.4µM*,u,-15.1%,0.0
Cc1ccc(-c2cn3c(n2)sc2cc(C(=O)NC4CCCCCC4)ccc23)cc1,-7.4%,10.3µM*,16.4µM*,13.2%,x,x
Cc1ccc(C(=O)N2CC(C)OC(C)C2)cc1S(=O)(=O)N1CCCCC1 (configuration not stated),13.5%,u,u,5.9%,3.7%,0.0
COCCCn1c(-c2ccc(S(=O)(=O)N3CCOCC3)cc2)csc1=Nc1ccccc1,-0.1%,18.4µM*,14.6µM*,-2.7%,-3.0%,0.0
CC(C)(C)OC(=O)N1CCC(c2c(C(=O)N3CCCCC3)cnn2-c2ccccc2Cl)CC1,-29.6%,18.4µM*,u,-27.0%,x,x
COc1ccc(N(CC(=O)Nc2cccc(C(C)=O)c2)S(=O)(=O)c2ccc(NC(C)=O)cc2)cc1,4.4%,u,-29.6%,10.8%,-9.3%,0.0
O=C(NC1(C(F)(F)F)NC(=O)N(CCc2ccccc2)C1=O)c1ccccc1F (configuration not stated),-15.7%,-23.1%,-7.0%,-6.3%,x,x
COc1ccc(N(C(=O)c2ccc3c(c2)OCO3)C2C=CS(=O)(=O)C2)c(OC)c1 (configuration not stated),25.2%,4.2%,-0.6%,10.8%,0.3%,0.0
COc1cccc(NC(=O)c2nc(S(C)(=O)=O)ncc2Cl)c1,-96.0%,1.03µM*,0.651µM*,15.8µM*,0.9%,-100.9*
COc1cccc(CNC(=O)C2CCN(C(=O)c3cnn(-c4ccccc4)c3-n3cccc3)CC2)c1,-17.8%,u,u,u,x,x
COc1ccc(Cn2c(C(=O)O)c(CNC3CCCCCC3)c3ccc(OC)cc32)cc1,-51.2%,16.4µM*,u,u,x,x
O=C(OCC(=O)N1N=C(c2ccc(Cl)cc2)CC1c1ccco1)c1ccco1 (configuration not stated),-0.2%,-30.0%,u,0.7%,-18.5%,-2.6
O=C(CN1CCOCC1)Nc1nc(-c2ccc(Cl)cc2)cs1,-12.2%,16.4µM*,20.6µM*,-4.9%,-1.7%,u
C=Cc1ccc(CN2C(=O)N(c3cccc(Cl)c3)S(=O)(=O)c3ccccc32)cc1,-21.9%,11.6µM*,u,-20.2%,x,x
CS(=O)(=O)c1ccc(C(=O)Nc2cccc(-c3nc4ccccc4[nH]3)c2)cc1,-22.4%,u,25.9µM*,8.7%,-22.0%,-19.3
Cc1ccccc1-c1nc(S(=O)(=O)c2ccccc2)c(N2CCCC2)o1,4.1%,u,u,24.5%,-0.3%,1.1
CCOC(=O)c1c(NC(=O)CCC(=O)O)sc2c1CCCCC2,1.6%,u,u,-29.7%,8.0%,16.2
Cc1cc(NC(=O)CCC(=O)N(c2ccccc2)C2(C(=O)NC3CCCCC3)CCCC2)no1,-1.5%,-21.9%,-28.6%,-13.4%,-3.0%,-61.2*
COc1ccc(Cc2nnc(C(=O)NCCCN3CCN(c4ccccc4F)CC3)o2)cc1OC,-6.2%,u,u,-8.5%,x,x
CCC1CN(CCNC(=O)c2cc(C(C)C)nn2C)Cc2cc(OC)ccc2O1 (configuration not stated),x,-12.5%[9.04 µM],-23.5%,x,x,x
Clc1ccc(-c2nc3ccc(Cl)cn3c2Cc2ccccc2)cc1,-17.2%,u,u,-16.4%,x,24.5
CCC(C)(C)n1nnnc1C(c1cc2cc(OC)c(OC)cc2[nH]c1=O)N1CCc2ccccc21 (configuration not stated),1.4%,20µM*,u,u,u,0.0
O=C(C[C@H]1C[C@H](C(=O)N2CCCCC2)[C@@]2(CCc3ccccc3)c3[nH]c4cc(-c5ccco5)ccc4c3CCN2C1=O)NCCC1=CCCCC1,2.1%,u,18.4µM*,-23.8%,u,-12.8
COc1ccc(C(C[N+](=O)[O-])C2(c3ccc(OC)c(OC)c3)C(=O)c3ccccc3C2=O)cc1 (configuration not stated),17.8µM*,u,4.11µM*,u,6.0%,-102.4*
Cc1ccc(S(=O)(=O)N(C)C)cc1NC(=S)NC(C)CCCC(C)C (configuration not stated),-34.0%,25.9µM*,u,17.8µM*,x,-72.6*
SMILES,HepG2 tox,TDP1 cell CPT,DT40 TDP1 no CPT,TGFb inhibitor,S-ASM inh,IL1B secr inh
CCCC1(c2ccccc2)NC(=O)N(CC(=O)Nc2ccc3c(c2)OCCO3)C1=O (configuration not stated),1.4%,-10.3%,u,6.1%,-3.6%,-19.4
O=C(COC(=O)[C@@H]1CC(O)CN1S(=O)(=O)c1ccccc1[N+](=O)[O-])c1ccccc1 (some centres not stated),-7.7%,-6.6%,-2.5%,-22.7%,3.5%,11.5
N#CC1=C(SCC(=O)c2ccccc2)NC2=C(C(=O)CCC2)C1c1ccco1 (configuration not stated),-5.7%,2.91µM*,2.59µM*,-3.6%,28.6%,-97.2*
COc1ccc(NC(=O)CN2C(=O)c3ccccc3S2(=O)=O)cc1S(=O)(=O)N1CCOCC1,-13.7%,-0.8%,-7.8%,12.1%,1.2%,56.3
NC(=S)NCCC[C@H](N)C(=O)O,x,-4.4%[92.5 µM],10.5%[92.5 µM],x,x,x
CCSC(=O)N=Nc1ccc(O)cc1,-23.8%,14.6µM*,11.6µM*,-14.6%,-9.9%,0.0
O=C(NCCCN1CCN(Cc2ccccc2)CC1)c1nnc(Cc2c(F)cccc2Cl)o1,-17.2%,-11.1%,-29.5%,u,0.1%,2.8
CCCN(Cc1nnc(-c2cccs2)o1)C(=O)CN1C(=O)NC2(CCCCC2)C1=O,-1.6%,2.6%,-22.8%,-1.2%,-2.1%,-13.1
CCN1CCN(c2cc(C)c3cc(NC(=O)c4ccc5c(c4)OCO5)ccc3n2)CC1,-51.5%,11.6µM*,14.6µM*,-25.3%,56.2%,19.6
COc1cc(/C=N/NC(=O)c2cccc3ccccc23)ccc1OCC(N)=O,-40.1%,u,5.8µM*,10.7%,-2.3%,65.0
O=C(COC(=O)c1ccco1)c1ccc(S(=O)(=O)N2CCCCC2)cc1,9.5%,-15.4%,2.3%,4.5%,-1.6%,0.2
O=C(Cc1ccccc1)NCCc1ccc(Cl)cc1Cl,7.1%,9.0%,-8.5%,-1.8%,-1.4%,16.6
